# Compound activity from PubChem.
# D1 antagonist: antagonists of human D1 dopamine receptor; activity change, negative = inhibition, % at 10 µM; HEK293 TREx D1 cells, calcium flux, dopamine EC80; stronger effect = lower value; 360,000 tested, 3.2% active; in the data active = activity change below about -30%; note: % is set by controls: 0 for no effect and ±100 for the full control effect
#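 Using tetracycline-induced force-coupled D1 Hek293 cells and a calcium dye, signals were followed for 180 s after compound, then for 180 s after EC80 dopamine, to detect inhibitors.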
# D1 ag: agonists of human D1 dopamine receptor; P21728; HEK293 T-REx D1 cells, calcium flux, agonist mode; activation, % at 2 µM; 360,000 tested, 1% active; AID 504660; note: 0% is about no effect
#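 Inducible HEK293 T-REx D1 cells, force-coupled to calcium signalling, were plated at 4000 cells/well with tetracycline and held overnight at 30 C. After no-wash calcium dye loading, compound-evoked calcium rise over 180 s flagged agonists.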
# Epigenetic derep: derepresses silenced GFP reporter in murine cells; 280,000 tested, 0.2% active; murine LDR cells, GFP reporter derepression, 30 h; Potency, µM (titrated, usually from 53.9 µM), inactives show at the highest dose GFP activation, usual class: activators; active = well fitted activation curve with a large enough effect; note: potency is the fitted concentration of half-maximal effect; % of control where 0% means no effect; nearly all actives have a fitted effect of over 60% in size
#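 Readout is the number of GFP-expressing murine LDR cells, counted by cytometry following washing. Cells were treated with compound for 30 h at 37 C; the stably integrated CMV-GFP locus is normally silent.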
# D1 potentiator: enhances dopamine response at the human D1 receptor. potentiation, % at 10 µM. HEK293 TREx D1 cells, calcium flux, dopamine EC20 potentiation. 360,000 tested, 0.036% active. P21728; in the data active = potentiation above about 30%; note: 0% is about no effect
# TRHR enhancer: TRH receptor (human) allosteric enhancement; TRHR cells, fluo-8 calcium fluorescence, EC20 TRH enhancement; 360,000 tested, 0.66% active; P34981; AID 493056; enhancement, % at 2 µM; in the data active = enhancement above about 30%; note: 0% is about no effect
# Target sequence (P34981 whole entry, looked up): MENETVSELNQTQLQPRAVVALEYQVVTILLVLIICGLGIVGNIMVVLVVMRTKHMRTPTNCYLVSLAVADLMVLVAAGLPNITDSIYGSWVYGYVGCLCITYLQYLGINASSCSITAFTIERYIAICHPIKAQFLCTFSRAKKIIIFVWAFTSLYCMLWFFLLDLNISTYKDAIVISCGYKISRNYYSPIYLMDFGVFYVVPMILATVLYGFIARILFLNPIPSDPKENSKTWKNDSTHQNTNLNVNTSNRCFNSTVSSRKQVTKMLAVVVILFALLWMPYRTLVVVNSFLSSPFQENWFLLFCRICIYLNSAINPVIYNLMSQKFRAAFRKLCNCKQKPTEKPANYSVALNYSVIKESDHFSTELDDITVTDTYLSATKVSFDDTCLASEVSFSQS
#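 Enhancer read-out: after compound pinning and an initial kinetic agonist-mode read, an EC20 of TRH (10 nM final) was injected and fluo-8 calcium signal (Ex 480/Em 530) followed at 1 s/cycle for 100 cycles in TRHR-expressing cells.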
# TRHR agonist: TRH receptor (human) agonism; activation, % at 2 µM; AID 493084; P34981; 360,000 tested, 0.18% active; TRHR cells, calcium flux fluo-8, FDSS agonist mode; note: 0% is about no effect
#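 Fluo-8-loaded TRHR cells; 10 s baseline, compound added, kinetic Ca2+ fluorescence read 1/s, agonist mode.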
# * marks the source's active call; other numbers are inactive results; ? = inconclusive; · = no result given; ! = a repeat was not active; [ ] = dose if it differs, or a comment. Only some compounds are listed: those with a hit (about 4.6% of all), similar ones and a draw of the others. Cut-off read from the data, not from the text of the source, unless noted: active = activation above about 30%; inactive = the rest.
SMILES,D1 antagonist,D1 ag,Epigenetic derep,D1 potentiator,TRHR enhancer,TRHR agonist
COC(=O)C1(C(=O)OC)C/C=C\C/C=C\c2ccccc2[C@@H]1C[N+](=O)[O-],·,·,-1%,·,·,·
CC(C)c1ccc(CNCCSc2nnnn2-c2ccccc2)cc1,10,56*,-2%,6,6,0
COc1cc(NS(=O)(=O)c2ccc(NC(=S)NC(=O)C3CCCC3)cc2)nc(OC)n1,-35*,1,-1%,-12,-6,0
O=C(Nc1ccc(C(F)(F)F)cc1)C1CCN(c2cnccn2)CC1,-56*!,5,-5%,-4,-3,0
Cc1ccc(CNc2ncnc3onc(-c4ccc(F)cc4)c23)cc1,-24,32*,-2%,-5,3,-1
CC(C)OCCCNC(=O)c1cn(C)c2ccc(S(=O)(=O)N3CCCCCC3)cc2c1=O,-34*,4,3%,0,4,-1
CN(C)c1ccc(/C=C(\Cl)c2nc3ccccc3s2)cc1,-36*,99*,0%,-1,1,-1
Cc1cc(/C=N/O)c(C)n1-c1ccccc1,2,3,0%,-4,23,0
CCn1c(CN2CCC(C)CC2)nc2cc(NC(=O)COc3ccc([N+](=O)[O-])cc3)ccc21,-21,2,2%,4,-4,0
O=C(NN1C(=O)C2C3C=CC(C4CC34)C2C1=O)c1ccc(Br)cc1 (centres undefined),-14,1,-1%,-4,-6,0
O=c1c(O)c(-c2cccs2)oc2ccc(Cl)cc12,53,385*,0%,-14,77*,168*
COc1ccc(NC(=O)CSc2nc3ccccc3n2CC(=O)N(C)C2CCCCC2)cc1,11,1,-3%,1,0,-1
COc1cc(/C=C/C(=O)OCC(=O)NCCc2ccccc2)ccc1OC(F)F,-30*,14,·,-7,1,-1
NS(=O)(=O)Nc1c(Br)cc(Br)c2cccnc12,3,7,·,2,-6,-1
Cc1cccc(S(=O)(=O)N2CCN(S(=O)(=O)c3ccc4c(c3)OCCO4)CC2)c1,-4,5,·,2,2,1
CC(=O)c1ccc(S(=O)(=O)Nc2ccc(-c3ccc(N4CCCCC4)nn3)cc2)cc1,-14,6,-2%,-3,31*,0
COc1ccc(Nc2nc3c(S(=O)(=O)c4ccc(C)cc4)nnn3c3ccsc23)cc1Cl,2,0,20%,-5,3,0
CNc1ccc2c3c(cccc13)C(=O)N(C)C2=O,-38*,338*,·,-18,47*,262*
COc1ccc(C(C)NCCC(c2ccc(OC(C)C)cc2)c2ccccc2OC)cc1 (centres undefined),19,38*,·,9,6,3
Oc1ccc(Cl)cc1C1C=C(c2ccc3c(c2)OCO3)NC(c2cc(Br)ccc2F)N1 (centres undefined),-9,31*,·,-2,-2,2
COc1ccc(C(=O)NCc2c(C)oc(C)c2C(=O)O)cc1,-10,2,·,12,39*,1
CC(C)N(C(=O)CN1CCN(C(=O)C2COc3ccccc3O2)CC1)C(C)C (centres undefined),-1,2,·,-7,2,1
Cc1ccc(N2CC(C(=O)Nc3ccccn3)CC2=O)cc1 (centres undefined),-8,4,1%,-5,-5,0
O=C1CC(C(=O)N2CCc3ccccc32)CN1c1ccccc1 (centres undefined),-31*,0,·,-2,-4,0
CCCC/C(=N\NC(=O)c1ccc(Br)o1)c1ccccc1,-66*,1,-6%,-4,-6,0
SMILES,D1 antagonist,D1 ag,Epigenetic derep,D1 potentiator,TRHR enhancer,TRHR agonist
COc1ccccc1NC(=O)c1cnc(SCC(=O)N2CCCc3ccccc32)n(C)c1=O,·,-4,?,0,3,0
O=C(CCc1ccc(S(=O)(=O)NCc2ccccc2)cc1)N1CCN(Cc2ccc3c(c2)OCO3)CC1,-27,13,0%,-6,0,0
Cc1ccc(NS(=O)(=O)c2ccc(C(=O)N3CCCCCC3)cc2)cc1,-8,31*,·,-9,-5,4
COc1cc(F)cc(-c2ccc3c(c2)c(-c2cccs2)c(-c2cc(OC)cc(OC)c2)n3C)c1,·,42*,·,-6,-1,5
COc1cc(-c2nnc(-c3cccnc3)o2)cc(OC)c1OC,-88*,1,2%,-11,0,1
O=S(=O)(Cc1ccccc1Cl)N1CCCC1,·,0,0%,1,-2,0
CCOc1ccccc1OCCCOc1ccc(C)cc1Cl,-86*,3,0%,-6,-4,1
Cc1ccc2nc(/C(C#N)=C/c3cn[nH]c3-c3ccc(F)cc3)[nH]c2c1,-45*,1,-1%,-1,-6,0
CC(=O)OCC(=O)[C@@]1(O)CCC2C3CC[C@H]4CC(O)CC[C@@]4(C)C3C(=O)C[C@]21C (some centres undefined),·,·,2%,·,·,·
Cc1cc(S(=O)(=O)C(CNC(=O)COc2ccc(Cl)cc2)c2cccs2)ccc1F (centres undefined),-2,17,2%,1,8,-1
CCOC(=O)c1c(C)oc2ncnc(N3CCN(c4cccc(Cl)c4)CC3)c12,-7,2,2%,-3,-6,0
CN1CCc2ccccc2Cc2[nH]c3ccccc3c2CC1,-107*,-1,0%,-7,1,0
CC(C)NC(=O)CCCc1c[nH]c2ccccc12,-13,3,1%,-5,33*,0
COc1ccc(OC)c(C2CC(=O)N(c3cccc(C)c3)C3=C2C(=O)OC3)c1 (centres undefined),-10,-1,0%,-4,36*,1
CS(=O)(=O)CCCCN=C=S,·,·,4%,·,·,·
CCCCN(Cc1ccco1)C(=O)c1cc2c(s1)-c1c(C)cccc1OC2,-5,11,0%,-6,1,1
CN(C)CCN(Cc1ccco1)C(=O)c1cc2c(s1)-c1ccccc1OC2,-70*,7,2%,-4,1,0
COC(=O)c1c(NC(=O)COc2c(C)cccc2C)sc2c1CCCC2,7,-1,-2%,2,2,0
Cc1ccc(NC(=O)Cn2cnc3sc(C)c(S(=O)(=O)N4CCN(c5ncccn5)CC4)c3c2=O)cc1F,15,1,-1%,0,-1,-1
O=C(Nc1nnc(N2CCCCCC2)s1)c1cc(-c2ccc(Br)cc2)on1,-48*,0,0%,0,0,0
